Screening data (PubChem BioAssay)
Hits are enriched below; roughly 11% of the tested compounds scored in any of these assays.
3T3 cytotox: NIH 3T3 cell cytotoxicity; hit rate 4.3% among 94,000; AID 1345082; NIH 3T3 viability, CellTiter-Glo ATP luminescence, 48-72 h; Potency, µM (highest dose often 96.7 µM), inactives show at the top dose activity change, negative = cytotoxicity, most hits filed as inhibitors; further: nearly all actives have a fitted effect of over 55% in size
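NIH 3T3 cells at 400 cells/well received 23 nL of compound by pintool and were incubated 48 or 72 h at 37 °C. Viability was read as ATP-coupled CellTiter-Glo luminescence.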
hNpr1 antagonist: antagonists of human natriuretic peptide receptor Npr1 | HEK293 hNpr1 GloSensor cGMP, ANP-stimulated luminescence | Potency, µM (series often up to 46.3 µM), without a hit: at the highest dose activity change, negative = inhibition, actives largely listed as inhibitors | hit rate 1.6% among 76,000 | AID 1347048; calls by dose curve; further: nearly all actives have a fitted effect of over 60% in size
Target sequence (P16066 whole entry, looked up): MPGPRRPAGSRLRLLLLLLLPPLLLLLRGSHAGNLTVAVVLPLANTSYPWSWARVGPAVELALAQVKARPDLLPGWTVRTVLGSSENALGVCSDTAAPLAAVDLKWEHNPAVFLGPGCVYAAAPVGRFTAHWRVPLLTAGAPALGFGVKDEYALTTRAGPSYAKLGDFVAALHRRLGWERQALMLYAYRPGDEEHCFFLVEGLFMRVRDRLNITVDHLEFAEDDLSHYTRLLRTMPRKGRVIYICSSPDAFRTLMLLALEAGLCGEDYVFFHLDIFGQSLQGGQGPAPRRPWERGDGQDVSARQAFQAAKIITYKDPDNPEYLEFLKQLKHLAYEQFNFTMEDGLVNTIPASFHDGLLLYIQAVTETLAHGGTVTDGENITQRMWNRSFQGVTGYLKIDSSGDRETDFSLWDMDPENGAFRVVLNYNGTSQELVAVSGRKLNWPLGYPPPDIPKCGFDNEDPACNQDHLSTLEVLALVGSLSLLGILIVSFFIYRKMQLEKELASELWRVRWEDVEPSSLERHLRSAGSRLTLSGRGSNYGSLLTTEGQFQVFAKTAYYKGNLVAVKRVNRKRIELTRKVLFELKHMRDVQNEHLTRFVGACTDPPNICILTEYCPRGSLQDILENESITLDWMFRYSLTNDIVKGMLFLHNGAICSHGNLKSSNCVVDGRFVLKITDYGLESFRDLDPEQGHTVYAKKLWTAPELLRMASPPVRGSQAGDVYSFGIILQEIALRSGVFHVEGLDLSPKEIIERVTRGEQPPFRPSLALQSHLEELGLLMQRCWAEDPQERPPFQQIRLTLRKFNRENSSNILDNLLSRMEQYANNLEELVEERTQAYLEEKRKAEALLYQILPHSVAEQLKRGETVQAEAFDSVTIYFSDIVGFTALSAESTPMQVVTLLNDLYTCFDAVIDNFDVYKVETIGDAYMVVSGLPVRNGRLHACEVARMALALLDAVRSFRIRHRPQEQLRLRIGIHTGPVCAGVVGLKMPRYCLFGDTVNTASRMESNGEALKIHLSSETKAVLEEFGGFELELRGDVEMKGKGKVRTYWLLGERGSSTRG
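Compound pre-incubated 30 min at room temperature on GloSensor-loaded HEK293 cells stably carrying hNpr1 and the pGS-40F cGMP biosensor. Stimulation uses hNppA at 0.1 nM final; luminescence is taken at baseline and 20 min post-agonist.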
HEK293 tox: cytotoxic compounds in HEK 293 cells; HEK 293 viability, ATP luminescence (CellTiter-Glo), 48-72 h; Potency, µM (highest dose often 115 µM), for the others: at the top dose activity change, negative = cytotoxicity, actives largely listed as inhibitors; hit rate 6.6% among 94,000; AID 1345083; further: nearly all actives have a fitted effect of over 60% in size
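Luminescence from cellular ATP, measured with CellTiter-Glo, indicates HEK 293 viability. Cells plated at 250 cells/well are treated with compound for 48 or 72 hr at 37 degree Celsius before reagent addition.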
Luciferase inh: Photinus pyralis luciferase inhibition. hit rate 2.5% among 76,000. Potency, µM (highest dose often 115 µM), hits mostly inhibitors. AID 1347043. purified P. pyralis luciferase, luminescence, biochemical. P08659; further: nearly all actives have a fitted effect of over 65% in size
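Luminescence read by CCD imager after adding enzyme (10nM final) to wells holding compound, titrated in qHTS. Substrates 10uM each D-luciferin and ATP; buffer 50mM Tris acetate pH 7.5, 10mM Mg acetate, Tween-20, BSA.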
* = called active by the depositor; i = inactive; ? = inconclusive; . = no result shown; [ ] = another dose, or the depositor's remark. Unless noted, the call rests on the fitted dose curve; in most records, active means well fitted curve in the direction sought with a large enough effect; inconclusive means small, poorly fitted or top-dose-only effect, or another doubt; inactive means no such curve, though single readings can be large; an effect the other way counts as inactive or inconclusive. On the % scale 0 is the no-effect control and ±100 the full control effect; potency means the concentration at half of the fitted maximal effect.

SMILES	3T3 cytotox	hNpr1 antagonist	HEK293 tox	Luciferase inh
CCOc1ccccc1CN1CCCCCNC(=O)[C@@H]2CCC[C@@H]21	?	-10%	?	i
CCc1nc2c(c(-c3ccc(Cl)cc3)n1)CN(C(=O)OC)CC2	?	-12%[70.6 µM]	-20%[172 µM]	i
CCCN1CCCCC12Cc1ccccc1CN(C(=O)c1c(C)noc1C)C2 (stereo not drawn)	32µM*	.	?	.
COC(=O)[C@@H]1Cc2c([nH]c3ccccc23)[C@H]2C[C@@H](NCCc3cnc[nH]3)C[C@@H](c3cccc(Cl)c3)N21	?	0%	28µM*	i
CCc1ccc(NC(=O)Cn2ccn3nc4c(c3c2=O)CC(C)CC4)cc1 (stereo not drawn)	?	0%	45µM*	i
CN(c1ccccc1)c1cc(=O)c2ccnc(NCCc3ccccn3)c2o1	25µM*	1%[70.6 µM]	?	i
Cn1ccc2c(C(=O)NCC3CCC(=O)N3)nc(-c3ccccc3)cc21 (stereo not drawn)	50µM*	-2%[70.6 µM]	-24%[172 µM]	i
O=C(NCC1CC1)c1ccc2c(c1)C1(CCN(CC3CC3)C1)CN2Cc1ccccc1 (stereo not drawn)	79µM*	-9%[70.6 µM]	?	i
O=C(NC1CCCN(c2cc(-c3ccccc3)[nH]n2)C1)c1ccc2cc[nH]c2c1 (stereo not drawn)	?	?	?	14µM*
N#Cc1cccc(-c2ncc3c(n2)OCCN(Cc2ccc(F)cc2F)C3=O)c1	i	-26%[70.6 µM]	?	i
Cn1nc2n(c1=O)CCN(Cc1ccncc1F)CC2	-5%	-3%	-12%	i
Cc1ccc(C)c(S(=O)(=O)N2c3ccccc3CC2c2nc(C(C)C)no2)c1 (stereo not drawn)	?	.	14µM*	.
O=C(C1CCCC1)N1CC2(CCN(C3CCCCC3)C2)Cc2ccccc21 (stereo not drawn)	?	.	45µM*	.
O=C(NC1CCCCCC1)c1cn2cc(-c3ccccc3)sc2n1	-27%[138 µM]	.	-13%[172 µM]	.
COc1ccccc1-c1cccc(CN2CCC(NC(=O)c3ccc(C(F)(F)F)cc3)CC2)c1	25µM*	.	22µM*	.
O=C1COc2ccc(-c3ccccc3)nc2CN1Cc1ccc(F)cc1	?	-18%[70.6 µM]	?	i
COc1cccc(CN2CCOC3(CCN(Cc4ccc(Cl)cc4)CC3)C2=O)c1	?	?	?	i
O=C(COc1ccccc1)N1CC(CNc2cccnc2)C2(C1)CN(c1ccccc1)C2 (stereo not drawn)	?	-12%[70.6 µM]	71µM*	i
O=C(COc1ccccc1)N1CCC(n2cc(-c3nc(-c4ccccc4)no3)nn2)CC1	13µM*	0%	?	i
CS(=O)(=O)N1CCC(C2CCN(Cc3ccc(Br)o3)C2)CC1 (stereo not drawn)	-11%	-1%	-24%	i
COCCN1C(=O)CCC2(C(=O)NCc3ccc(Cl)cc3)CCCC=C12 (stereo not drawn)	-23%	.	i	.
CC(C)c1ccc(CN2CC(CNC(=O)c3cnn(C)c3)C3(C2)CN(c2ccccc2)C3)cc1 (stereo not drawn)	?	-3%	79µM*	i
C=C(C)C(C)(C)C(=O)N1CCCC(N2CCN(c3ccccc3OC)CC2)C1 (stereo not drawn)	1%	3%	?	i
COCCNc1ncc(-c2cccc(N[S+](C)(=O)[O-])c2)c2c1OCC2	?	3%[70.6 µM]	?	63µM*
CN(C)c1cccc(C(=O)N2CCC(n3cc(-c4nc(-c5ccccc5)no4)nn3)C2)c1 (stereo not drawn)	?	?	28µM*	32µM*
SMILES	3T3 cytotox	hNpr1 antagonist	HEK293 tox	Luciferase inh
OC(c1nc(Nc2cccc(Cl)c2)n[nH]1)C1CC1 (stereo not drawn)	?	-14%[70.6 µM]	-17%[230 µM]	45µM*
COCCCn1c(=O)c(C(=O)N2CCN(C(=O)N(C)C)CC2)nc2cccnc21	1%	.	2%	.
CC(=O)c1cccc(NC(=O)Cn2c(-c3ccc(F)cc3)nc(C)cc2=O)c1	-25%	-14%	45µM*	i
C#CCNC(=O)C1CCCN1Cc1ccc(-c2cc(C)cc(C)c2)cc1 (stereo not drawn)	?	.	45µM*	.
CN(Cc1cc(C[C@@H]2C[C@H](NCc3ccccn3)C2(C)C)no1)c1ccccc1	79µM*	-14%[70.6 µM]	56µM*	i
COc1ccc(CC(=O)NC2CCN(c3ccc4nnc(C)n4n3)C2)cc1 (stereo not drawn)	-20%	.	-15%	.
COc1ccccc1-c1cn2c(n1)CO[C@@H](CNC(=O)NC(C)C)C2	-3%[138 µM]	4%[70.6 µM]	-10%[172 µM]	i
Cc1ccc(NC(=O)c2ccc3c(c2)N(C)C2CCCCN2C3=O)cc1C (stereo not drawn)	?	-3%	?	40µM*
NC(Cc1ccccc1)C(=O)N1CCN(c2ccccn2)CC1 (stereo not drawn)	-4%	-7%	-27%	i
CCOc1ccccc1NC(=O)N1CCC(n2c(C)cnc2-c2cccnc2)C1 (stereo not drawn)	-7%	.	1%	.
c1cc(-c2nc(-c3ccc(OC4CNC4)cc3)no2)ccn1	?	-3%	?	?
CC(C)CCN1CCCC2(C1)C(=NC1CCCC1)NC(=O)N2c1cc(F)cc(F)c1 (stereo not drawn)	32µM*	.	?	.
Cc1ccc(NC(=O)CC2CCCN(c3cnn(CC4CC4)c(=O)c3)C2)c(C)c1 (stereo not drawn)	-11%	6%	5%	i
O=[S+]([O-])(NCC1CN(Cc2ccc3c(c2)CCO3)CC12CN(c1ccccc1)C2)c1ccccc1 (stereo not drawn)	?	-14%	?	i
Cc1cc(C(=O)N2CCCN(Cc3ccncc3)C(c3ccccc3)CC(=O)NCC2)n(C)n1 (stereo not drawn)	-19%	9%	-26%	i
Cc1ccc(C(=O)N2CC(c3nnc(-c4ccc(C)cc4)o3)C3(CCOCC3)C2)cc1 (stereo not drawn)	i	-1%	1%	i
COc1cccc([S+](=O)([O-])N2CCC3(CC2)NC(=O)c2ccccc2O3)c1	?	?	40µM*	i
O=C(Cc1cccc(Cl)c1)N1CCCC(c2nn(-c3ccccc3)c(=O)[nH]2)C1 (stereo not drawn)	?	2%	45µM*	i
O=C1c2c(nc(COc3ccc4c(c3)OCO4)n2Cc2ccccc2)NCCN1Cc1cccc(Cl)c1	22µM*	?	32µM*	i
Cc1nc(N2CCC(NCCc3cccnc3)CC2)c2ccsc2n1	-21%	3%	?	i
COCC1CN(C2CCC2)CC12CCN(C(=O)Cc1ccccc1F)CC2 (stereo not drawn)	?	-15%	50µM*	i
COc1cncc(NC(=O)C2=NO[C@@H]3CN(Cc4ccccc4)C[C@H]23)c1	?	2%[70.6 µM]	-28%[172 µM]	i
COc1ccc(Nc2ccc3nnc(-c4ccccn4)n3n2)cc1	?	-23%[70.6 µM]	71µM*	i
COc1cccc(CN2CCc3nc(N4CCOCC4)[nH]c(=O)c3CC2)c1OC	-1%	8%	1%	i
COc1ccc(-c2cccc(C(=O)N3CCC(NC(=O)c4cccc(Cl)c4)CC3)c2)nn1	-28%	.	?	.
